Source: PubChem (National Center for Advancing Translational Sciences (NCATS))
Most compounds without a hit are left out; they make up all but 4% or so of the library.
TRHR agonist – TRH receptor (human) agonism | P34981 | TRHR cells, calcium flux fluo-8, FDSS agonist mode | activation, % at 2 µM | hit rate 0.18% among 360,000 | AID 493084
Target sequence (P34981 whole entry, looked up): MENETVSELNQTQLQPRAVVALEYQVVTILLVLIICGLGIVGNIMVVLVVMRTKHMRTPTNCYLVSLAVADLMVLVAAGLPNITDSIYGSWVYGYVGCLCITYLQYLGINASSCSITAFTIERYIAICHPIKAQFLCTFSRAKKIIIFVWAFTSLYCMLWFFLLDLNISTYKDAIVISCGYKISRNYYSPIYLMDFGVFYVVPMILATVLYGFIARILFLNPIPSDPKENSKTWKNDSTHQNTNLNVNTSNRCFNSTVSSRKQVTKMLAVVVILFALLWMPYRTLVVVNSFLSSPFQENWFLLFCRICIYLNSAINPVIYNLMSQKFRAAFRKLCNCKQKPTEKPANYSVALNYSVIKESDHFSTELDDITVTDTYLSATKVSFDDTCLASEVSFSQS
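Agonist-mode FDSS calcium read (Ex 480/Em 530, 1 s cycles) in 1536-well TRHR cells with fluo-8 dye, after 10-cycle baseline and 23 nL compound addition; TRH at EC20 (10 nM final) added afterwards for the enhancer phase.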
TRHR PAM – allosterically enhances the human TRH receptor; TRHR cells, fluo-8 calcium fluorescence, EC20 TRH enhancement; hit rate 0.66% among 360,000; AID 493056; P34981; enhancement, % at 2 µM; in the data active = enhancement above about 30%
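Enhancer read-out: after compound pinning and an initial kinetic agonist-mode read, an EC20 of TRH (10 nM final) was injected and fluo-8 calcium signal (Ex 480/Em 530) followed at 1 s/cycle for 100 cycles in TRHR-expressing cells.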
D1 potentiator – potentiators of human D1 dopamine receptor | potentiation, % at 10 µM | HEK293 TREx D1 cells, calcium flux, dopamine EC20 potentiation | hit rate 0.036% among 360,000 | AID 504651; in the data active = potentiation above about 30%
D1 antag – antagonists of human D1 dopamine receptor | activity change, negative = inhibition, % at 10 µM | hit rate 3.2% among 360,000 | P21728 | HEK293 TREx D1 cells, calcium flux, dopamine EC80; hits give low values; in the data active = activity change below about -30%
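Compound effects on dopamine-evoked calcium signalling were measured in tetracycline-induced HEK293 Trex D1 cells. Dopamine at EC80 followed a 180 s compound pre-read, and fluorescence was tracked kinetically for 180 s more.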
D1 ag – activates the human D1 dopamine receptor | HEK293 T-REx D1 cells, calcium flux, agonist mode | activation, % at 2 µM | hit rate 1% among 360,000 | AID 504660
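Tetracycline-induced HEK293 TREx D1 cells, force-coupled to calcium signalling, were dye-loaded with a no-wash calcium kit. Compound was pin-added after a 10 s baseline. Fluorescence was read kinetically at 1 cycle/s for 180 s, with calcium rises flagged as agonism.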
GRP78 ERSR act – inducers of ER stress response in human glioma cells | U87-MG GRP78 promoter luciferase reporter, 16 h | Potency, µM, hits mostly activators | hit rate 0.02% among 420,000 | AID 602332; active = well fitted activation curve with a large enough effect; inconclusive = small, poorly fitted or top-dose-only effect; inactive = no such curve, though single readings can be large or run the other way; note: series mostly up to about 76 µM; nearly all actives have a fitted effect of over 35% in size
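Stably transfected U87-MG glioma cells carrying a GRP78-based luciferase sensor; 16 h compound incubation. Luminescence end-point read 10 min after Bright-Glo addition at room temperature.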
Hits are given with their value; . = inactive; ? = inconclusive; / = no result shown. Cut-off read from the data, not from the text of the source, unless noted: active = activation above about 30%; inactive = the rest.

SMILES	TRHR agonist	TRHR PAM	D1 potentiator	D1 antag	D1 ag	GRP78 ERSR act
CC(C)COc1ccc(C(=O)Nc2cc(S(=O)(=O)N3CCOCC3)ccc2N2CCCC2)cc1	.	.	/	.	.	.
CCOC(=O)C1=C(CN2CCN(c3ccccc3OC)CC2)NC(=O)NC1c1ccccc1 (stereo not given)	.	.	.	-32.3	.	.
CCc1sc(-c2c(C#N)c(N)nc3c2CCCCCC3)cc1[N+](=O)[O-]	.	.	.	.	73	.
O=C(Cc1ccc([N+](=O)[O-])cc1)Nc1ccc2c(c1)OCO2	.	.	.	.	.	.
CC1CCCC(NC(=S)Nc2ccc(SC(F)F)cc2)C1C (stereo not given)	.	.	.	-43.9	.	.
C[N+]1(CC(=O)c2ccc(O)c(O)c2)CCOCC1	/	/	/	/	/	.
Cc1nc(NCC(=O)c2c[nH]c3ccccc23)sc1C	/	/	/	/	/	.
CN1CCN(S(=O)(=O)c2ccc(N3CCN(C(c4ccccc4)c4ccccc4)CC3)nc2)CC1	.	.	.	.	.	.
Fc1ccc(CSc2ccc(-c3ccco3)nn2)cc1	.	.	.	-85	.	.
C=CCNC(=O)C1CC(=O)N(c2ccc(OCC(=O)Nc3ccc(OC)cc3)cc2)C1 (stereo not given)	.	.	.	.	.	.
COc1ccc(N(CC(=O)Nc2nccs2)S(=O)(=O)c2c(C)nn(C)c2C)cc1	.	.	.	-55	.	.
CCc1ccc(C(=O)c2cn(CC(=O)Nc3cc(OC)ccc3OC)c3ccc(C)cc3c2=O)cc1	.	.	.	.	.	.
COc1ccc(OCCNC2CCCC2)cc1	.	.	.	.	.	.
COc1cc(-c2noc(-c3nnn(-c4ccc(Cl)cc4)c3C)n2)cc(OC)c1OC	.	.	.	-33.2	.	/
O=C(/C=C/c1ccc(Cl)cc1Cl)NC(=S)Nc1ccccn1	.	.	.	-44	.	.
O=C(COCc1cc(-c2ccc3c(c2)OCO3)on1)Nc1cc(Cl)ccc1O	.	.	.	.	.	.
O=C(COc1cccnc1[N+](=O)[O-])N1CCc2ccccc21	.	30.6	.	.	.	.
Nn1c(Cc2ccccc2F)nnc1SCCOc1ccc(Cl)cc1	.	.	.	-39	.	.
COc1ccccc1C(=O)Nc1ccc(C(=O)N2CCCC2)cc1	.	.	.	-70.9	.	.
CCCCOc1ccc(CSc2nc(C)[nH]c2[N+](=O)[O-])cc1[N+](=O)[O-]	.	.	.	-31	.	.
COc1ccccc1NC(=O)NCCCN1CCN(c2cccc(Cl)c2)CC1	.	.	.	-69.4	.	.
CC(C)=CCC/C(C)=C/CO/N=C1/[C@H]2O[C@@H]2[C@@H](O)[C@H]2[C@H]1CCn1c(=O)n(-c3ccccc3)c(=O)n12	/	/	/	/	/	.
Clc1ccc(CCNC(c2ccc(Cl)cc2)c2nnc(-c3ccccc3)o2)cc1 (stereo not given)	.	.	.	.	35	.
Cn1cnc2c(=O)oc3ccc(S(=O)(=O)N4CCN(c5ccccc5F)CC4)cc3c21	.	.	.	.	.	.
Cc1cc(C(=O)N/N=C/c2sccc2C)no1	.	.	.	.	.	.
SMILES	TRHR agonist	TRHR PAM	D1 potentiator	D1 antag	D1 ag	GRP78 ERSR act
O=C(O)c1ccc(Nc2ncnc3c2cnn3Cc2ccccc2)cc1	.	.	.	-46	.	.
OC(COc1ccccc1)CN1CCC(Cc2ccccc2)CC1 (stereo not given)	.	.	.	.	.	.
O=C(NCc1ccccc1)C1CCCN(S(=O)(=O)c2cccc3nonc23)C1 (stereo not given)	.	.	.	.	.	.
Cc1cc(C)c2c(CC(=O)NCc3ccco3)coc2c1	.	.	.	.	.	.
CCN(CC)c1ccc(/C=C2/SC(=O)N(C(C)C)C2=O)o1	.	.	.	.	59	.
CCOc1ccc(NC(=O)CN2C(=O)COc3ccc(Cl)cc32)cc1	.	.	.	-59	.	.
CCCCNC(=S)Nc1ccc(Cl)cc1	.	.	.	-33	.	.
COC(=O)NC(/C(C(=O)OC)=C(\C)NCc1ccccc1)c1cccc(F)c1 (stereo not given)	/	/	/	/	/	.
CC(C)Cc1ccc(C(C)C(=O)Nc2ccc(O)cc2)cc1 (stereo not given)	.	.	.	-68	83	?
COc1cccc(/C=N/NC(=O)CNC(=O)c2cccnc2)c1O	.	.	.	.	.	.
CC(C(=O)Nc1ccc2c(c1)OCCO2)c1ccc([N+](=O)[O-])cc1 (stereo not given)	.	.	.	-51.0	101.2	.
O=C(O)CCc1nn2c3ccccc3n(Cc3ccccc3F)c2nc1=O	.	.	.	.	.	.
CCOC(=O)C1(CC2CC2)CCN(S(=O)(=O)/C=C/c2ccccc2)CC1	.	.	.	-80.0	.	.
CCOc1ccc(/C=N/NC(=O)C(O)c2ccccc2)c(O)c1 (stereo not given)	.	.	.	-33	.	.
NC(=O)C1(Nc2ccc(C(=O)O)cc2)CCCC1	/	/	/	/	/	.
CC1CCc2[nH]c3ccc(C(=O)N4CCCC(C(F)(F)F)C4)cc3c2C1 (stereo not given)	.	.	.	.	.	.
Cc1cc(C)c2c(N)c(C(=O)Nc3cccc(C)c3C)sc2n1	.	.	.	-31	.	.
COc1ccc(CNC(C)CCc2ccccc2)cc1 (stereo not given)	.	.	.	.	.	.
COc1ccc(S(=O)(=O)Oc2ccc3cccc(N)c3c2)cc1	/	/	/	/	/	.
CC(C)[C@H](NS(=O)(=O)c1ccc2c(c1)OCCO2)C(=O)OCC(=O)Nc1cccc(Cl)c1Cl	.	.	.	-30.6	.	.
O=c1c2cc3c(cc2[nH]c(=S)n1CCN1CCOCC1)OCO3	.	.	.	-50	.	.
CC(=O)OCC1OC(c2cc(C)cc(C)c2)C=CC1OC(C)=O (stereo not given)	/	/	/	/	/	.
O=c1cc(N2CCNCC2)oc2c(-c3ccccc3)cccc12	/	/	/	/	/	.
Cc1cc(C)c(NS(=O)(=O)c2ccc3c(c2)CC(C)N3C(=O)C2CCC2)c(C)c1 (stereo not given)	.	.	.	.	.	.
